Experimental data: the supplement of paper PMC10849652
Of roughly 7,900 targets only a part is listed; those with a hit were picked by preference. About 0.6% of all pairs of compound and target were hits.

How the values were obtained:
Experiment in all cases: log2 fold change, soluble protein after heating vs DMSO (PISA); higher = thermal stabilisation; K562 cells, 10 uM, 30 min; active = over 0.2 and 3.5 SD of the protein, either way, in both replicates (recomputed)
[1] = compound: CC[C@@H]1C(=O)N(C)c2cnc(Nc3ccc(C(=O)NC4CCN(C)CC4)cc3OC)nc2N1C1CCCC1
How it was run: (§1)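 K562 cells (2×10^6 cells/mL) were treated with 10 μM compound for 30 min, and aliquots were heated for 3 min over 48°C-58°C. Pooled aliquots were extracted in PBS with 0.5% NP-40 at 4°C, and the supernatant after 21,000xg for 90 min was measured by TMTpro 16plex LC-MS/MS with channel sums equalised. Reported thermal stability, relative to control samples and from duplicates, is a log2 fold change.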

volasertib = compound: CC[C@@H]1C(=O)N(C)c2cnc(Nc3ccc(C(=O)N[C@H]4CC[C@H](N5CCN(CC6CC6)CC5)CC4)cc3OC)nc2N1C(C)C [volasertib]
How it was run: as §1

[2] = compound: CC[C@H](C)N1C=C(C2=C(C=C(C=C21)C3=CN=C(C=C3)N4CCNCC4)C(=O)NCC5=C(C=C(NC5=O)C)C)C
How it was run: as §1

epoxomicin = compound: CC[C@H](C)[C@@H](C(=O)N[C@@H]([C@@H](C)O)C(=O)N[C@@H](CC(C)C)C(=O)[C@]1(CO1)C)NC(=O)[C@H]([C@@H](C)CC)N(C)C(=O)C [epoxomicin]
How it was run: as §1

[3] = compound: CCn1c(C(=O)N(C2CC2)C2CC2)cc2c3c(ncn3C)c(Nc3cc(C)n(C)n3)nc21
How it was run: as §1

rosiglitazone = compound: CN(CCOC1=CC=C(C=C1)C[C@H]2C(=O)NC(=O)S2)C3=CC=CC=N3 (racemic) [rosiglitazone]
How it was run: as §1

sotrastaurin = compound: CN1CCN(c2nc(C3=C(c4c[nH]c5ccccc45)C(=O)NC3=O)c3ccccc3n2)CC1 [sotrastaurin]
How it was run: as §1

alvocidib = compound: CN1CC[C@H](c2c(O)cc(O)c3c(=O)cc(-c4ccccc4Cl)oc23)[C@H](O)C1 [alvocidib]
How it was run: as §1

Tubastatin A = compound: CN1CCc2c(c3ccccc3n2Cc2ccc(C(=O)NO)cc2)C1 [Tubastatin A]
How it was run: as §1

[4] = compound: CNC(=O)C1=CC=CC=C1NC2=NC(=NC=C2Cl)NC3=C(C=C(C=C3)N4CCOCC4)OC
How it was run: as §1

rucaparib = compound: CNCc1ccc(-c2[nH]c3cc(F)cc4c3c2CCNC4=O)cc1 [rucaparib]
How it was run: as §1

encorafenib = compound: COC(=O)N[C@@H](C)CNc1nccc(-c2cn(C(C)C)nc2-c2cc(Cl)cc(NS(C)(=O)=O)c2F)n1 [encorafenib]
How it was run: as §1

[5] = compound: CN(C)CC(=O)Nc1ccc2[nH]c(=O)c3ccccc3c2c1
How it was run: as §1

[6] = compound: CN1C2=C(C3=C1C(=O)N(N=C3)CC4=CC(=CC=C4)N)SC(=C2)S(=O)C
How it was run: as §1

saracatinib = compound: CN1CCN(CCOc2cc(OC3CCOCC3)c3c(Nc4c(Cl)ccc5c4OCO5)ncnc3c2)CC1 [saracatinib]
How it was run: as §1

defactinib = compound: CNC(=O)c1ccc(Nc2ncc(C(F)(F)F)c(NCc3nccnc3N(C)S(C)(=O)=O)n2)cc1 [defactinib]
How it was run: as §1

[7] = compound: CNc1nc(-c2ccc3c(N)n[nH]c3c2)cc(N2C[C@@H](C(=O)NC3CCCCC3)CC[C@H]2C)n1
How it was run: as §1

[8] = compound: COC(=O)[C@H](CCSC)NC(=O)C1=C(C=C(C=C1)NC[C@H](CS)N)C2=CC=CC=C2
How it was run: as §1

[9] = compound: CCn1cc(-c2ccnc3[nH]c(-c4cccc(CN(C)C)c4)cc23)c(-c2ccc(NC(=O)N(C)C)cc2)n1
How it was run: as §1

[10] = compound: CN1CCC(CNc2ccc3ncc(-c4cccc(OC(F)(F)F)c4)n3n2)CC1
How it was run: as §1

Measured: log2 fold change

AGAP3 isoform 4 (UniProt Q96P47)
Chain of UniProt Q96P47 (Q96P47 whole entry, looked up): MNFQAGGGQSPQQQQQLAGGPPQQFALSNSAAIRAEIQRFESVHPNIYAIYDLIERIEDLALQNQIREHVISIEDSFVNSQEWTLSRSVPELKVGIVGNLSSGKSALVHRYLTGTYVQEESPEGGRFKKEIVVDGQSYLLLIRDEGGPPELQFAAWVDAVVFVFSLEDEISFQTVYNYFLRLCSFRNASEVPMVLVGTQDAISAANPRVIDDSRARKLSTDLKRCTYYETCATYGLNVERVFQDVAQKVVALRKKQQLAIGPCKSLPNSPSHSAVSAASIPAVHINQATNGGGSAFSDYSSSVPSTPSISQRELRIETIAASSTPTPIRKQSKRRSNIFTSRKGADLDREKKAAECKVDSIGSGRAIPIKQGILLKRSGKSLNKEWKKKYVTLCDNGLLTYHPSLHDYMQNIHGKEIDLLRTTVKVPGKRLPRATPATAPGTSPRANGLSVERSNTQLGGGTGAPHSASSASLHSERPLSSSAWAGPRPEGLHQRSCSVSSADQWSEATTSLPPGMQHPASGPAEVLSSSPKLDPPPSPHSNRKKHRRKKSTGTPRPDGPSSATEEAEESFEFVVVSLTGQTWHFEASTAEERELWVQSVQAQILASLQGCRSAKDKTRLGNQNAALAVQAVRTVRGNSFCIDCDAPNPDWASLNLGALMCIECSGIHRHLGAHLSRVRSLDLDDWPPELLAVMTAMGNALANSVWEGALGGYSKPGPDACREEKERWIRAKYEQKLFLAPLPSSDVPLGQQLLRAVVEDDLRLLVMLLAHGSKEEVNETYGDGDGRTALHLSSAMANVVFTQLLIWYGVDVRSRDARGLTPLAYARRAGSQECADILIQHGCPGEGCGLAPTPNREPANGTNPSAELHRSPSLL
inactive: [1] 0.154 | volasertib -0.038 | [2] 0.105 | epoxomicin 0.034 | [3] 0.019 | rosiglitazone 0.162 | sotrastaurin -0.233 | alvocidib -0.011 | Tubastatin A 0.166 | [4] -0.033 | rucaparib 0.178 | encorafenib -0.104

APOBEC3G (UniProt Q9HC16)
inactive: [1] 0.267 | volasertib -0.008 | [2] 0.051 | epoxomicin -0.146 | [3] 0.006 | [5] -0.148 | rosiglitazone -0.115 | [6] 0.025 | saracatinib 0.046 | sotrastaurin 0.023 | Tubastatin A -0.045 | [4] -0.093 | defactinib -0.097 | rucaparib 0.152 | [7] -0.121 | encorafenib -0.263 | [8] 0.038

ARHGAP4 isoform 2 (UniProt P98171)
inactive: [1] -0.044 | volasertib -0.112 | [2] 0.048 | [3] -0.048 | [5] 0.036 | rosiglitazone 0.293 | saracatinib -0.094 | sotrastaurin 0.115 | alvocidib 0.089 | Tubastatin A -0.172 | [4] -0.096 | defactinib 0.22 | rucaparib -0.062 | [7] -0.139 | encorafenib 0.047 | [8] 0.097
active: [6] 0.757

ATXN3 isoform 1 (UniProt P54252)
Chain of UniProt P54252 (P54252 whole entry, looked up): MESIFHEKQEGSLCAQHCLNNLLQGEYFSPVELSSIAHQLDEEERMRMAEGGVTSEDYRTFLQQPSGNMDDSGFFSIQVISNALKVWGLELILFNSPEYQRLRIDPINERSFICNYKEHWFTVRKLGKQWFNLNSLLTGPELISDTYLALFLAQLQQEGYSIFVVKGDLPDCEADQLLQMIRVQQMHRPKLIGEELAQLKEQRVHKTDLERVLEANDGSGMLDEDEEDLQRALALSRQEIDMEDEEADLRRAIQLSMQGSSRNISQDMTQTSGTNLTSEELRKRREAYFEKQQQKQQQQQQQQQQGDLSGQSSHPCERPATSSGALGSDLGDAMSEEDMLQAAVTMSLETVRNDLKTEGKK
active: volasertib -0.401
inactive: [1] -0.371 | [2] 0.099 | [3] 0.011 | [9] -0.016 | [5] -0.083 | rosiglitazone -0.039 | [10] -0.015 | alvocidib -0.109 | Tubastatin A 0.138 | [4] -0.03 | defactinib -0.119 | rucaparib -0.015 | encorafenib 0.085 | [8] 0.018

BAD (UniProt Q92934)
Chain of UniProt Q92934 (Q92934 whole entry, looked up): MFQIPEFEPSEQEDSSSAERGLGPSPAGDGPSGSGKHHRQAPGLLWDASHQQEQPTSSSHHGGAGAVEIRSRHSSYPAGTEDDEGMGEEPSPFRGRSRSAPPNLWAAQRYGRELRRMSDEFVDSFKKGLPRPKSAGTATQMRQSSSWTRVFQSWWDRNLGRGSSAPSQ
inactive: [1] -0.043 | volasertib 0.038 | [2] 0.085 | epoxomicin -0.086 | [3] 0.014 | [9] 0.022 | [5] -0.125 | rosiglitazone 0.059 | [6] -0.069 | [10] -0.006 | saracatinib 0.021 | sotrastaurin 0.273 | alvocidib 0.005 | [4] -0.032 | defactinib 0.03 | rucaparib 0.032 | [7] -0.016 | encorafenib -0.047 | [8] -0.004

ABITRAM (UniProt Q9NX38)
Chain of UniProt Q9NX38 (Q9NX38 whole entry, looked up): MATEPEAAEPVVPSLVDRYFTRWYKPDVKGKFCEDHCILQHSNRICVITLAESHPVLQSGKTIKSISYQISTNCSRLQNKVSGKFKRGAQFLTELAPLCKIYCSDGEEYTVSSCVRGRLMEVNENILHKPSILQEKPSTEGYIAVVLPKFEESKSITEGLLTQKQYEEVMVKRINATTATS
inactive: [1] 0.033 | volasertib -0.11 | [2] 0.088 | epoxomicin 0.055 | [9] 0.137 | [5] 0.051 | rosiglitazone 0.139 | [6] -0.034 | [10] -0.093 | saracatinib 0.035 | sotrastaurin -0.188 | alvocidib -0.107 | Tubastatin A -0.007 | defactinib -0.164 | rucaparib -0.041 | [7] -0.243 | encorafenib 0.025 | [8] -0.049

ALKBH4 (UniProt Q9NXW9)
Chain of UniProt Q9NXW9 (Q9NXW9 whole entry, looked up): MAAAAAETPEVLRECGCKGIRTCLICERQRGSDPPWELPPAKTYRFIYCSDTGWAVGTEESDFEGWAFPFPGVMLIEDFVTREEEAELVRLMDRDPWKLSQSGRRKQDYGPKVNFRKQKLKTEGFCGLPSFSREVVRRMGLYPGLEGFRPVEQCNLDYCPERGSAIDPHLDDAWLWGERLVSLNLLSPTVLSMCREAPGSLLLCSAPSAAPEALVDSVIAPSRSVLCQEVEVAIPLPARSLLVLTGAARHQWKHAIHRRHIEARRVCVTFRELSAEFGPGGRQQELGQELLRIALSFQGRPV
inactive: [1] -0.064 | volasertib -0.263 | epoxomicin 0.117 | [3] -0.02 | [9] -0.023 | [5] 0.056 | rosiglitazone 0.037 | [6] -0.077 | [10] -0.082 | saracatinib -0.072 | sotrastaurin -0.106 | alvocidib -0.227 | Tubastatin A 0.086 | [4] 0.198 | defactinib -0.056 | rucaparib 0.07 | [7] 0.03 | encorafenib 0.074 | [8] 0.071

ABCB6 (UniProt Q9NP58)
inactive: [1] -0.131 | volasertib -0.051 | [2] 0.001 | epoxomicin -0.009 | [3] 0 | [9] -0.019 | [5] 0.061 | rosiglitazone 0.027 | [6] -0.053 | [10] -0.123 | saracatinib 0.073 | sotrastaurin 0.01 | alvocidib -0.064 | Tubastatin A -0.017 | [4] -0.013 | defactinib -0.031 | rucaparib -0.034 | [7] 0.003 | encorafenib 0.055 | [8] -0.017

APOH (UniProt P02749)
Chain of UniProt P02749 (P02749 whole entry, looked up): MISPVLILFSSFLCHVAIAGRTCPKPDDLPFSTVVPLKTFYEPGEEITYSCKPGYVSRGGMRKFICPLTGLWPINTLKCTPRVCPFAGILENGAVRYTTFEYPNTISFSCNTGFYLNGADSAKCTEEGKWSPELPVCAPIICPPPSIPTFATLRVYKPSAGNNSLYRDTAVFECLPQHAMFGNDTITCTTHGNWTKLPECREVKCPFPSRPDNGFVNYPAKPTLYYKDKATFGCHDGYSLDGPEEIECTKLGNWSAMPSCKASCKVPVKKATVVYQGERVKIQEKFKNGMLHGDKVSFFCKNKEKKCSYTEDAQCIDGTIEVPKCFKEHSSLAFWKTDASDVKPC
inactive: [1] -0.397 | volasertib -0.443 | [2] -0.167 | [3] -0.171 | [9] 0.078 | [5] -0.141 | rosiglitazone -0.048 | [6] 0.48 | [10] 0.077 | saracatinib 0.097 | sotrastaurin 0.317 | alvocidib 0.371 | Tubastatin A -0.128 | [4] -0.032 | defactinib -0.042 | rucaparib -0.13 | [7] -0.391 | encorafenib 0.041 | [8] -0.021

ACSL4 (UniProt O60488)
active: rosiglitazone 1.17
inactive: [1] -0.15 | volasertib -0.276 | [2] -0.051 | epoxomicin 0.024 | [3] -0.098 | [9] -0.029 | [5] 0.092 | [6] 0.051 | [10] -0.229 | saracatinib -0.128 | sotrastaurin -0.086 | alvocidib 0.033 | Tubastatin A 0.071 | [4] 0.05 | defactinib -0.041 | rucaparib 0.069 | [7] 0.043 | encorafenib 0.094 | [8] -0.024

ATF1 (UniProt P18846)
Chain of UniProt P18846 (P18846 whole entry, looked up): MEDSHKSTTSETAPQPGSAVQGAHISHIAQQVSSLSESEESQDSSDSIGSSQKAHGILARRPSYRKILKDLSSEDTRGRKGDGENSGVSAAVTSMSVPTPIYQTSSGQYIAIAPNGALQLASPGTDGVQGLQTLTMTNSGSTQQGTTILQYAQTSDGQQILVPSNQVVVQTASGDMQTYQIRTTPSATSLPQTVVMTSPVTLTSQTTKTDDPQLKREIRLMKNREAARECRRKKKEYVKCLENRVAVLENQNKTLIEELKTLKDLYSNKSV
inactive: [1] 0 | volasertib 0.109 | [2] -0.065 | epoxomicin 0.17 | [3] 0.005 | [9] 0.035 | [5] 0.002 | rosiglitazone -0.104 | [10] -0.002 | sotrastaurin -0.098 | alvocidib 0.081 | Tubastatin A -0.068 | [4] -0.052 | defactinib 0.045 | rucaparib -0.128 | encorafenib -0.07 | [8] 0.024

ATG4B isoform 2 (UniProt Q9Y4P1)
inactive: [1] -0.007 | volasertib -0.441 | [2] 0.16 | epoxomicin -0.013 | [3] 0.011 | [9] 0.039 | [5] 0.08 | rosiglitazone 0.136 | [6] 0.1 | [10] -0.302 | saracatinib -0.186 | sotrastaurin -0.297 | alvocidib -0.19 | Tubastatin A 0.02 | [4] 0.027 | defactinib -0.263 | rucaparib -0.02 | [7] 0.004 | encorafenib -0.003 | [8] -0.04

APH1A (UniProt Q96BI3)
inactive: [1] -0.023 | volasertib 0.031 | [2] 0.004 | [3] -0.019 | [9] 0.026 | [5] 0.19 | rosiglitazone -0.183 | [6] 0.034 | [10] 0.03 | saracatinib 0.025 | sotrastaurin 0.131 | alvocidib 0.073 | Tubastatin A 0.097 | [4] -0.047 | defactinib -0.089 | rucaparib 0.002 | [7] -0.01 | encorafenib 0 | [8] -0.111

ACOX3 (UniProt O15254)
active: Tubastatin A -0.465
inactive: [1] -0.346 | volasertib 0.028 | [2] -0.069 | epoxomicin -0.113 | [3] 0.011 | [5] -0.129 | rosiglitazone 0.044 | sotrastaurin -0.039 | alvocidib -0.097 | [4] -0.034 | defactinib -0.063 | rucaparib -0.313 | encorafenib -0.036 | [8] 0.046

ANK2 (UniProt Q01484)
inactive: [1] 0.049 | volasertib -0.071 | [2] -0.003 | [3] -0.1 | [9] 0.122 | [5] -0.018 | rosiglitazone 0.03 | [6] -0.128 | [10] -0.223 | saracatinib 0.24 | sotrastaurin 0.05 | alvocidib -0.013 | Tubastatin A -0.122 | [4] 0.05 | defactinib -0.057 | rucaparib -0.019 | [7] -0.095 | encorafenib -0.106 | [8] -0.041

APAF1 (UniProt O14727)
Chain of UniProt O14727 (O14727 whole entry, looked up): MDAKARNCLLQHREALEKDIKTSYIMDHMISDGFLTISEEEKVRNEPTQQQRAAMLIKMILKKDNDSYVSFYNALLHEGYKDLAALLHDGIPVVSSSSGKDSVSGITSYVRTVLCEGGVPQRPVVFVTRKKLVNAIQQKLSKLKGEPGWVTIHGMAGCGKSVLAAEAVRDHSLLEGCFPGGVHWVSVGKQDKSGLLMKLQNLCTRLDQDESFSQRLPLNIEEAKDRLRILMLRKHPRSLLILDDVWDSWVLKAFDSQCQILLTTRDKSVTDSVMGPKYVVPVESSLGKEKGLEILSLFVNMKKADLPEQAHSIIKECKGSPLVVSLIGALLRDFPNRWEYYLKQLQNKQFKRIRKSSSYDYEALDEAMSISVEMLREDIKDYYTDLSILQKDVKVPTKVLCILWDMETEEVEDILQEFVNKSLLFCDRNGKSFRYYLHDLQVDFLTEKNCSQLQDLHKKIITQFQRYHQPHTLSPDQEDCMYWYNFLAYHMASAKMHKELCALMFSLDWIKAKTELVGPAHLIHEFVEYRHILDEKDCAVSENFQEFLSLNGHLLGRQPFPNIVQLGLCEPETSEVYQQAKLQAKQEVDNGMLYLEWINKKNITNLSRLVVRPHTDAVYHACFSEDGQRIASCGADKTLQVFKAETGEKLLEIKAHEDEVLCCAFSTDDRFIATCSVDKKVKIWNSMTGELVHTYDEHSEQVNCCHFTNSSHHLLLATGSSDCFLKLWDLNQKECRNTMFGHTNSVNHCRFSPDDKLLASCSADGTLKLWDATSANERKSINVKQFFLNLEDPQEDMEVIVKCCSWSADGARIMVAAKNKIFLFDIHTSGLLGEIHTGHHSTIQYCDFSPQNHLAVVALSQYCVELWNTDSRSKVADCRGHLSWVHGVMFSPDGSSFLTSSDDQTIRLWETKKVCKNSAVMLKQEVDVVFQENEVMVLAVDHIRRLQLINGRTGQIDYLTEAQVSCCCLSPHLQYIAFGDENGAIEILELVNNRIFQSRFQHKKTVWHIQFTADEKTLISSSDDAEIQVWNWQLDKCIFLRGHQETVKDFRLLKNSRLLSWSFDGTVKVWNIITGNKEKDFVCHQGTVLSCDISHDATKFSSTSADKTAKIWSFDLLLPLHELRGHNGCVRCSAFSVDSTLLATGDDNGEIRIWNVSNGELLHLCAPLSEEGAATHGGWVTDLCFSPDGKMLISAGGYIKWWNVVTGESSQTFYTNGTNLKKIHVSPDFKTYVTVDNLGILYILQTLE
inactive: [1] -0.123 | volasertib -0.076 | [2] 0.187 | epoxomicin -0.045 | [3] -0.231 | [9] -0.009 | [5] 0.037 | [6] 0.148 | [10] -0.088 | saracatinib -0.088 | sotrastaurin 0 | alvocidib -0.026 | [4] 0.109 | defactinib 0.082 | rucaparib 0.103 | [7] 0.032 | encorafenib 0.158 | [8] 0.05

BRAF (UniProt P15056)
inactive: [1] 0 | volasertib -0.097 | [2] 0.043 | epoxomicin 0.04 | [3] 0.008 | [9] 0.029 | [5] 0.036 | rosiglitazone 0.034 | [6] -0.039 | [10] -0.07 | saracatinib 0.029 | sotrastaurin -0.069 | alvocidib -0.059 | Tubastatin A 0.007 | [4] -0.02 | defactinib -0.058 | rucaparib 0.013 | [7] -0.059 | encorafenib 0.014 | [8] -0.037

BRD8 isoform 2 (UniProt Q9H0E9)
Chain of UniProt Q9H0E9 (Q9H0E9 whole entry, looked up): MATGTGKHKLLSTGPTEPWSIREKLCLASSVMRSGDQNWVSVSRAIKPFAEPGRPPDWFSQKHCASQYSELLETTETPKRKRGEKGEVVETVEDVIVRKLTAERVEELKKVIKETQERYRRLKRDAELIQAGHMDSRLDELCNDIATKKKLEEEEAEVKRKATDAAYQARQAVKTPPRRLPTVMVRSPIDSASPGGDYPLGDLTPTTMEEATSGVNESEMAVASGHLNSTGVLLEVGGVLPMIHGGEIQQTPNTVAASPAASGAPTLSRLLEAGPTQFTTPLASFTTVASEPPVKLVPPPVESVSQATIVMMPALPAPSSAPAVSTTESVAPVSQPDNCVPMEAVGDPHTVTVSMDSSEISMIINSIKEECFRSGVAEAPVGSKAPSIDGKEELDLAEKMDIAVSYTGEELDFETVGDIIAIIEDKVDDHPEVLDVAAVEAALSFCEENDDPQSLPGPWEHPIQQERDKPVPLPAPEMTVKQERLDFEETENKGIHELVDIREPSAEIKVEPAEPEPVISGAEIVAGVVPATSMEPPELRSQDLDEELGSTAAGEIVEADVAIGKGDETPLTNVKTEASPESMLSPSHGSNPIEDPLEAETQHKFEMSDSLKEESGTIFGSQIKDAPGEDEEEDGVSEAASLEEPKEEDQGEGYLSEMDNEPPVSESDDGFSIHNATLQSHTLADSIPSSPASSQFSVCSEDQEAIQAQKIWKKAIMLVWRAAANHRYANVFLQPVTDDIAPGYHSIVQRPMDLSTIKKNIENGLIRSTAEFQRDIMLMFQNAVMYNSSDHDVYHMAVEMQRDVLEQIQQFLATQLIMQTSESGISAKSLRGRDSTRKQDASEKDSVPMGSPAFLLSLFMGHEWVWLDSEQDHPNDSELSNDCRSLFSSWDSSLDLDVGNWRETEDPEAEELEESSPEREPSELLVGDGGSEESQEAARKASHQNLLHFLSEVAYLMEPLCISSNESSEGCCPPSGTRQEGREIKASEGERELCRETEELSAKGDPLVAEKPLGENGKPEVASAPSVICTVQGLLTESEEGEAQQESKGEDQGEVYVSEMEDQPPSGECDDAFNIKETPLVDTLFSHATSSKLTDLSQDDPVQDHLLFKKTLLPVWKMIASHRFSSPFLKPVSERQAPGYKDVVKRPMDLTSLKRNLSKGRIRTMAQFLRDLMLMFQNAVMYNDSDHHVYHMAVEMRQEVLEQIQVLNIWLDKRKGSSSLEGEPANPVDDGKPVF
active: [5] 0.432
inactive: [1] 0.036 | volasertib 0.025 | epoxomicin -0.105 | [3] -0.045 | [9] 0.219 | rosiglitazone -0.018 | [6] 0.087 | [10] -0.327 | saracatinib -0.06 | sotrastaurin 0.058 | alvocidib 0.012 | Tubastatin A -0.296 | [4] 0 | defactinib -0.064 | rucaparib -0.015 | [7] -0.021 | encorafenib 0.028 | [8] 0.145
